Most compounds without a hit are left out; they make up all but 21% or so of the library.
Pf growth 96h = P. falciparum growth inhibition at 96 hours; 320,000 compounds, 6.9% hits; Potency, µM (doses to about 28.7 µM), without a hit: at the highest dose activity change, negative = inhibition, most hits filed as inhibitors; P. falciparum luciferase reporter growth, 96 h; AID 504834; note: potency is the fitted concentration of half-maximal effect; % is set by controls: 0 for no effect and ±100 for the full control effect
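Two-generation exposure (96 h) targets delayed-death phenotype. Reporter parasites carrying integrated firefly luciferase, in red cells at 2% hematocrit and 0.05% parasitemia final, kept at 37 C, 5% CO2; luminescence loss indicates inhibition.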
Shiga inhibitor = inhibitors of Shiga toxin in Vero cells | inhibition, % at 38.7 µM | AID 2315 | Vero cells, Shiga toxin protein synthesis inhibition reporter | 290,000 compounds, 9.2% hits; in the data active = inhibition mostly above about 28%, no sharp cut-off; inactive = mostly below about 43%; note: 0% is about no effect
NS1 function inh = inhibitors of influenza NS1 protein function. Potency, µM (top dose mostly 46.1 µM), for inactives: at the top dose activity, positive = more growth. 270,000 compounds, 0.4% hits. AID 2326; calls by dose curve; note: potency is the fitted concentration of half-maximal effect; actives are rising curves; nearly all actives have a fitted effect of over 50% in size
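A cell-based growth assay was used: compounds that relieve NS1-induced slow growth of budding yeast raise OD600. Assay medium was yeast nitrogen base with ammonium sulphate and -URA supplement, pH 6.0, with 2% galactose.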
CHX counter = affects cycloheximide protein synthesis inhibition readout, counter-screen; cell reporter, cycloheximide protein synthesis inhibition counterscreen; max response, %; AID 2314; 300,000 compounds, 12% hits; in the data active = max response mostly above about 13%, no sharp cut-off; inactive = mostly below about 14%; note: read at 38.3 µM for the half of the compounds with a filed dose; 0% is about no effect
SARS PLP yeast = blocks SARS-CoV papain-like protease in a yeast assay | S. cerevisiae expressing SARS-CoV PLpro, growth rescue | Potency, µM (top dose mostly 32.9 µM), for the others: top-dose activity, positive = growth rescue, actives largely listed as activators | 330,000 compounds, 0.19% hits | AID 485353; calls by dose curve; note: potency is the fitted concentration of half-maximal effect; 0% is about no effect; nearly all actives have a fitted effect of over 55% in size
Pf growth 48h = P. falciparum growth inhibition at 48 hours (one generation) | Potency, µM (top dose mostly 28.7 µM), for the others: at the top dose activity change, negative = inhibition, actives largely listed as inhibitors | P. falciparum luciferase growth in erythrocytes, 48 h | 310,000 compounds, 5.9% hits; note: potency is the fitted concentration of half-maximal effect; % is set by controls: 0 for no effect and ±100 for the full control effect
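Erythrocytes infected with P. falciparum carrying an integrated firefly luciferase reporter (2% hematocrit, 0.1% parasitemia final) were exposed to compounds in RPMI 1640 with 0.5% Albumax at 37 C, 5% CO2. Growth inhibition was scored as reduced luminescence.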
Starred values were filed as active, the others as inactive; [ ] = another dose, or the depositor's remark. Unless noted, calls come from the whole dose curve; as a rule, active = well fitted inhibition curve with a large enough effect; inconclusive = small, poorly fitted or top-dose-only effect, or another doubt; inactive = no such curve, though single readings can be large or run the other way.

`O=C(Nc1ccc(N2CCOCC2)cc1)C1CC1` gave Pf growth 96h inconclusive, Shiga inhibitor 44, NS1 function inh 10%, CHX counter 10, SARS PLP yeast 4% and Pf growth 48h 35%.
Screening COc1ccc(-c2nnc3sc(CCN4C(=O)c5ccccc5C4=O)nn23)cc1 returned Pf growth 96h inconclusive, Shiga inhibitor -9, NS1 function inh -31%, CHX counter -4, SARS PLP yeast -3% and Pf growth 48h 5.2µM*.
Screening COCC(C)n1c(C)cc(C(=O)COc2ccc(S(=O)(=O)N3CCOCC3)cc2Cl)c1C (configuration not stated) returned Shiga inhibitor -2, NS1 function inh 13%, CHX counter 6, SARS PLP yeast 0% and Pf growth 48h 13µM*.
Screening Cc1nn(CC(=O)N2CCCc3ccccc32)c(C)c1[N+](=O)[O-] returned Pf growth 96h inconclusive, Shiga inhibitor 31, NS1 function inh -2%, CHX counter 28*, SARS PLP yeast 0% and Pf growth 48h 30%.
`O=C(c1cc2ccccc2oc1=O)N(Cc1ccccc1F)C1CCS(=O)(=O)C1` (configuration not stated) gave Pf growth 96h 5.2µM*, Shiga inhibitor 60*, NS1 function inh 1%, CHX counter 31*, SARS PLP yeast 4% and Pf growth 48h 19%.
`CC(C(=O)OCc1nnc(-c2ccccc2)o1)N1C(=O)c2ccccc2C1=O` (configuration not stated) gave Pf growth 96h 10%, Shiga inhibitor 92*, NS1 function inh -58%, CHX counter 32*, SARS PLP yeast 8% and Pf growth 48h 36%.
`CC(=O)c1cc2c(cc1NC(=O)CN1Cc3ccccc3C1=O)OCO2` gave Pf growth 96h -10%, Shiga inhibitor 31, NS1 function inh -5%, CHX counter 7, SARS PLP yeast 3% and Pf growth 48h 52%.
COc1ccc(/C(N)=N/OC(=O)Cc2ccc(C)cc2)cc1OC was read as Pf growth 96h 25%, Shiga inhibitor -5, NS1 function inh 2%, CHX counter 15*, SARS PLP yeast -16% and Pf growth 48h 24%.
NNC(=O)CN1C(c2ccccc2)=Nc2ccc(Br)cc2C1c1ccccc1 (configuration not stated) was read as Pf growth 96h 13%, Shiga inhibitor -11, CHX counter 5, SARS PLP yeast 2% and Pf growth 48h inconclusive.
`COC(=O)c1ccc(-c2ccc(CNCC(O)c3ccccc3)o2)cc1` (configuration not stated) gave Pf growth 96h 12µM*, Shiga inhibitor 1, NS1 function inh -44%, CHX counter -3, SARS PLP yeast -13% and Pf growth 48h 2.6µM*.
Cc1ccc(/C=C/C(=O)O)cc1S(=O)(=O)NCc1ccco1 was read as Pf growth 96h -6%, Shiga inhibitor -10, NS1 function inh 4%, CHX counter 6, SARS PLP yeast 0% and Pf growth 48h 32%.
For COc1ccc(CNS(=O)(=O)c2csc(C(N)=O)c2)cc1OC the results were Pf growth 96h -20%, Shiga inhibitor -12, NS1 function inh 4%, CHX counter -4, SARS PLP yeast -3% and Pf growth 48h 12%.
For COc1cc2c(c3oc(=O)cc(CC(=O)O)c13)CCC(C)(C)O2 the results were Pf growth 96h 5.2µM*, Shiga inhibitor 17, NS1 function inh -9%, CHX counter 7, SARS PLP yeast 1% and Pf growth 48h inconclusive.
CC1CCN(CCc2nc3cc(NC(=O)Nc4ccccc4)ccc3n2C)CC1 was read as Pf growth 96h inconclusive, Shiga inhibitor 111*, NS1 function inh -45%, CHX counter 35*, SARS PLP yeast -7% and Pf growth 48h 6.6µM*.
For COc1ccc(C(=O)COC(=O)c2cncc(Br)c2)cc1 the results were Pf growth 96h 12%, SARS PLP yeast 2% and Pf growth 48h 6%.
`CC(=O)Nc1ccc(S(=O)(=O)N(C)CC(=O)Nc2cccc(S(=O)(=O)N3CCCC3)c2)cc1` gave Pf growth 96h inconclusive, SARS PLP yeast 1% and Pf growth 48h inconclusive.
`Cc1cc(C)c(C#N)c(N2CCCC(C(N)=O)C2)n1` (configuration not stated) gave Pf growth 96h 12µM*, Shiga inhibitor -19, NS1 function inh 2%, CHX counter -2, SARS PLP yeast 13% and Pf growth 48h -15%.
For O=C(Nc1ccc(S(=O)(=O)N2CCCCC2)cc1)c1ccc(CN2CCc3ccccc3C2)cc1 the results were Pf growth 96h 7.4µM*, Shiga inhibitor -7, NS1 function inh 11%, CHX counter 2, SARS PLP yeast -3% and Pf growth 48h inconclusive.
For O=C(CSc1ccc(Cl)cc1)N1CCCC1 the results were Pf growth 96h 14%, Shiga inhibitor 65, NS1 function inh 2%, CHX counter 46*, SARS PLP yeast 2% and Pf growth 48h 50%.
Screening CC(=O)Nc1ccc(OCC(=O)NCc2ccccc2)cc1 returned Pf growth 96h 3%, Shiga inhibitor -4, NS1 function inh 13%, CHX counter 1, SARS PLP yeast 0% and Pf growth 48h 13%.
Screening C/C(=N/NC(=O)c1ccccc1)C(=O)O returned Pf growth 96h inconclusive, Shiga inhibitor 74*, NS1 function inh -5%, CHX counter 42*, SARS PLP yeast -1% and Pf growth 48h 14%.
`COC(=O)/C=C1\S/C(=N/N=C/c2ccc(Cl)cc2)NC1=O` gave Pf growth 96h 8%, Shiga inhibitor -4, NS1 function inh -45%, CHX counter -1, SARS PLP yeast -6% and Pf growth 48h 15µM*.
For O=C1c2ccccc2C(=O)C1c1ccncc1 the results were Shiga inhibitor 46, NS1 function inh -5%, CHX counter 22*, SARS PLP yeast -9% and Pf growth 48h 227%.
O=C(N1CCN(c2ccccc2)CC1)C12CC3CC(CC(C3)C1)C2 was read as Pf growth 96h inconclusive, Shiga inhibitor 7, NS1 function inh -5%, CHX counter -2, SARS PLP yeast -32% and Pf growth 48h inconclusive.
For Cc1ccc(C(=O)C(C)Oc2ccc3ccc(=O)oc3c2)cc1 (configuration not stated) the results were Pf growth 96h inconclusive, Shiga inhibitor 11, NS1 function inh -10%, CHX counter 9, SARS PLP yeast -9% and Pf growth 48h 18%.
Cc1ccc2c(CC(=O)OC(C)C(=O)NCc3ccc4c(c3)OCO4)coc2c1 (configuration not stated) was read as Pf growth 96h 0%, Shiga inhibitor -11, NS1 function inh -62%, CHX counter 8, SARS PLP yeast -10% and Pf growth 48h 21%.
Screening CC(C)(C)c1ccc(O)c(C[N+](C)(C)C)c1 returned NS1 function inh -3%.
For CCOC(=O)C1CCN(C(=O)Nc2ccc(OC(F)(F)F)cc2)CC1 the results were Pf growth 96h 80%, Shiga inhibitor 63, NS1 function inh 5%, CHX counter 34*, SARS PLP yeast 0% and Pf growth 48h 72%.
For Cc1nn(CC2CC2)c(=O)n1-c1cccc(Cl)c1 the results were Pf growth 96h 5%, Shiga inhibitor -5, CHX counter 0, SARS PLP yeast 7% and Pf growth 48h inconclusive.

Source: PubChem (National Center for Advancing Translational Sciences (NCATS))
